E coli growth-1: reduces bacterial viability in AddAB counter-screen; E. coli V3065 growth, OD600 absorbance, 18 h; inhibition, % at 11.9 µM; actives 0.27% (n = 330,000);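 active means inhibition above the campaign's mean inhibition across all tested compounds plus 3 SD, cut at about 9.9% in these data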;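 further: uninfected addAB+ strain grown without phage in ampicillin broth; 0% = DMSO wells and 100% = ciprofloxacin 0.95 µg/ml wells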
phage Ecoli inh: E. coli growth loss with phage present. actives 0.26% (n = 360,000). inhibition, % at 11.9 µM. growth absorbance; in the data active means inhibition above about 11%
AddAB inh: less growth of phage-infected E. coli with AddAB; E. coli expressing H. pylori AddAB, absorbance growth; inhibition, % at 11.9 µM; actives 0.29% (n = 330,000); in the data active means inhibition above about 12%;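 further: 0% = vehicle wells of infected cells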
E coli growth-2: inhibitors of Escherichia coli growth. OD600, 23 h; active compounds read low. OD600 absorbance (no concentration beside the values). actives 0.21% (n = 330,000). AID 1053175;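 active means OD600 absorbance below the run mean of sample wells minus 3.6 SD, in any replicate, cut at about 0.56 in these data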
Tat export inh: blocks Tat-dependent protein export in E. coli. E. coli MC4100 TorA-mCherry Tat export, fluorescence. AID 488895. actives 0.036% (n = 340,000). inhibition, % at 10 µM;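 active means mean replicate inhibition at least 50% and at least half of replicates individually reaching 50%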;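 further: exported cargo escapes ClpAP degradation while cytoplasmic cargo is degraded and loses fluorescence; 0% = median of neutral control wells and 100% = median of NaSCN control wells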
AddAB confirm: growth loss of T4-infected E. coli expressing H. pylori AddAB, confirmed | shares compounds with AddAB inh | E. coli V3065 expressing H. pylori AddAB, T4 phage, OD; T4 phage with gene 2 nonsense mutations | inhibition, % at 11.9 µM | actives 64% (n = 880);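 active means mean inhibition above a set limit taken from the earlier primary screen, cut at about 13% in these data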;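 further: higher means less bacterial growth since AddAB block lets phage replicate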
RecBCD counter: AddAB counter-screen: growth loss of RecBCD+ E. coli infected with mutant T4 phage. shares compounds with AddAB inh. E. coli V66 + mutant T4 phage, OD growth. inhibition, % at 11.9 µM. actives 73% (n = 880). AID 488955;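 active means mean inhibition above the mean of solvent-only control wells plus 3 SD, cut at about 4% in these data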;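 further: optical density read after an 18 h incubation at 37 °C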
bact viab count: counter-screen: bacterial growth inhibition | inhibition, % at 11.9 µM | bacterial viability, absorbance (AddAB counterscreen) | AID 488956 | actives 35% (n = 880) | shares compounds with AddAB inh; in the data active means inhibition above about 25%
An asterisk follows results filed as active; · = no result given. Shown are actives, neighbours in structure and some others; about 0.5% of the full set was active somewhere.

SMILES	E coli growth-1	phage Ecoli inh	AddAB inh	E coli growth-2	Tat export inh	AddAB confirm	RecBCD counter	bact viab count
Cc1cc(C)c(S(=O)(=O)N2CCOC2CNC(=O)C(=O)NCc2cccnc2)c(C)c1 (stereo not drawn)	34*	1	54*	0.72	3	-1	1	-1
CC(=NNC(=O)c1cccc(C)c1O)c1ccc(NC(=O)Cc2ccccc2)cc1	·	·	·	0.69	·	·	·	·
CC1CN(C(C)CO)C(=O)Cc2cc(NS(=O)(=O)c3ccc(F)cc3)ccc2OC1CN(C)Cc1ccc(C(=O)O)cc1 (stereo not drawn)	·	·	·	0.69	·	·	·	·
CCCC(=O)NC(Nc1ccc(S(=O)(=O)Nc2cc(C)on2)cc1)(C(F)(F)F)C(F)(F)F	8	3	16*	0.72	-3	-1	2	1
CC(=O)NC(c1cccs1)c1cc(F)c2cccnc2c1O (stereo not drawn)	-3	7	1	0.66	2	·	·	·
Cc1ccc(C(=O)N/C(=C\c2ccc(-c3cccc([N+](=O)[O-])c3)o2)C(=O)NCCCN(C)C)cc1	-1	0	-2	0.72	-3	·	·	·
COc1cccc(/C=N/NC(=O)N/N=C/c2cccc(OC)c2O)c1O	12*	11	15*	·	-5	12	11*	9
COc1ccc(C(NC(=O)C(C)C)c2ccc3cccnc3c2O)cc1 (stereo not drawn)	26*	25*	26*	0.59	27	26*	24*	19
CC(=O)NC(c1ccc(C)cc1)c1cc([N+](=O)[O-])c2cccnc2c1O (stereo not drawn)	1	1	1	0.68	-9	·	·	·
CCN(CC)c1ccc(C=NNC(=O)c2cc3ccccc3[nH]2)cc1	·	·	·	0.64	·	·	·	·
CC1CCN(c2ccc(/C=N\Nc3nncn3N)cc2[N+](=O)[O-])CC1	5	3	15*	·	-9	-2	0	-5
CCc1nnc(NS(=O)(=O)c2ccc(N/C=C\C(=O)c3ccc(C)cc3)cc2)s1	13*	10	20*	0.77	0	0	2	1
O=C(NC(=S)NNC(=O)c1ccccc1O)c1ccco1	2	6	14*	0.37*	-1	17*	17*	37*
O=C(N/N=C/c1ccccc1)c1ccc2c(c1)OCO2	1	2	5	·	5	·	·	·
COc1cc(NC(=O)c2ccc([N+](=O)[O-])o2)ccc1NC(=O)c1ccco1	12*	8	16*	0.69	-3	74*	6.7*	22
CC(C)Cc1ccc(CN2CCCC(NC(=O)c3ccoc3)C2)cc1 (stereo not drawn)	13*	4	14*	0.61	-4	10	5.4*	9
O=C(Nc1nc(-c2cccs2)cs1)c1ccc([N+](=O)[O-])o1	7	10	13*	0.52*	-19	85*	7.5*	13
Cc1nnc(SCC2=C(C(=O)O)N3C(=O)C(NC(=O)c4cccc(F)c4F)C3SC2)s1 (stereo not drawn)	0	3	0	0.7	-2	·	·	·
NC(=O)NOCc1ccccc1	5	4	98*	0.7	10	-2	1	-4
NC(=O)NN=C(CCCCCCC(=NNC(N)=O)c1ccccc1)c1ccccc1	·	·	·	0.65	·	·	·	·
O=C(O)CN1C(=O)/C(=C\c2cc(Br)ccc2OCc2ccc(Cl)cc2)SC1=S	·	2	·	0.64	18	·	·	·
COc1ccc(OCCn2c(C)c(C=Nn3cnnc3)c3ccccc32)cc1	·	·	·	0.77	·	·	·	·
COc1ccc(C2CC=C(C(=O)O)CN2S(=O)(=O)c2ccc(Cl)cc2)cc1 (stereo not drawn)	·	·	·	0.65	·	·	·	·
CCCOc1ccc(C(=O)NNC(=S)NC(=O)c2ccco2)cc1	1	4	4	0.55	-3	·	·	·
COc1ccc(/C=N/NC(=S)SC)cc1OC	13*	8	18*	·	-1	44*	12*	30*
SMILES	E coli growth-1	phage Ecoli inh	AddAB inh	E coli growth-2	Tat export inh	AddAB confirm	RecBCD counter	bact viab count
CSc1nnc2n(-c3ccc(C)cc3)c(=O)c3c4c(sc3n12)COC(C(C)C)C4 (stereo not drawn)	8	1	15*	0.73	0	-6	-1	-5
CC(=O)c1cccc(NC(=O)CCNS(=O)(=O)c2cccc3nonc23)c1	7	5	13*	0.68	-17	6	4.5*	5
CCCNC(=O)c1ccc2c(=O)c(O)c(-c3ccc(F)cc3)[nH]c2c1	15*	·	18*	0.67	-6	11	13*	14
O=C1Nc2ccccc2C(=O)N2C1C1C(=O)N(Cc3ccccc3)C(=O)C1C2c1ccccc1 (stereo not drawn)	·	·	·	0.7	·	·	·	·
COc1cc2c(c(O)c1OC)-c1c(cc(OC)c(OC)c1OC)CC(C)C(C)C2 (stereo not drawn)	·	·	·	0.68	·	·	·	·
C=CCN1C(=O)CSC1=Nc1nccs1	·	·	·	0.73	·	·	·	·
COc1ccc(Cl)cc1C(=O)CSc1nc(N)cc(N)n1	97*	3	98*	0.67	3	-1	-1	-3
N#Cc1ccc(-c2ccc(C3Nc4ccccc4C(=O)N3O)o2)cc1 (stereo not drawn)	6	8	8	0.69	-7	·	·	·
CC(CN1CCOCC1)OC(=O)C=Cc1ccccc1 (stereo not drawn)	·	·	·	0.66	·	·	·	·
CN1CCN(c2ccccc2NC(=O)c2ccc([N+](=O)[O-])o2)CC1	25*	·	27*	0.56	-6	101*	11*	38*
O=C1C2C3C=CC(CC3)C2C(=O)N1N=Cc1ccc(O)c(O)c1 (stereo not drawn)	·	·	·	0.73	·	·	·	·
Oc1ccc(N=Nc2ccccc2-c2nn[nH]n2)c(O)c1	15*	7	14*	0.6	-3	8	6.7*	1
Oc1ccc(CN2CCN(Cc3ccccc3)CC2)c2cccnc12	3	6	3	0.69	7	·	·	·
O=C(O)c1ccc(N/N=C/C=C/c2ccc([N+](=O)[O-])o2)cc1	9	8	14*	·	1	31*	4	9
O=C(CSc1ccc(-c2ccccc2)nn1)c1ccccc1	-4	3	0	0.65	6	·	·	·
CC(=NNC(=O)c1cc(C)[nH]n1)c1cccs1	·	·	·	0.65	·	·	·	·
Cc1nn(-c2ccccc2)c(C)c1C=NN1CCN(c2ccc(Cl)cc2)CC1	·	·	·	0.81	·	·	·	·
Cc1cccc(NC(=O)NC(C)C(c2cccs2)N2CCOCC2)c1 (stereo not drawn)	99*	4	100*	0.73	-10	-1	2	3
COc1cnc(-c2ccccn2)nc1Sc1ccccc1	0	4	14*	0.69	-3	3	2	-2
CC(=NOCC(=O)Nc1ccc2c(c1)OCCO2)c1ccc2c(c1)OCCO2	·	·	·	0.64	·	·	·	·
CCOc1ccc(Cn2cc(F)c(=O)[nH]c2=O)cc1	1	3	2	0.65	-9	·	·	·
COc1cc(OC)c(OC)cc1C=NNC(=O)CC1C(=O)NN=C1C (stereo not drawn)	·	·	·	0.71	·	·	·	·
